Active and inactive are the calls of the source.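 The calls were made as follows: active = visually confirmed hit in the image check and inhibition above 20%; inconclusive = visually confirmed hit but inhibition not above 20%; inactive = no visual hit in the image check.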
assay: endothelial E-selectin expression blockers – imaging, HUVEC, immunofluorescence, MLSMR starter and 10KST1 sets, primary screen (AID 487); conditions: HUVEC TNFalpha-induced E-selectin immunofluorescence imaging, at 2 µM; inhibition: stronger effect = higher value; nuclei count: measured here: cell number, toxicity;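 as to inhibition: signal is fraction of cell area covered by stained E-selectin grains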;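 as to nuclei count: 100% = median nuclei count of all wells on the same plate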

Structure (SMILES)	nuclei count [%]	inhibition
CCOC(=O)N1CCN(C(=O)c2cccn3c(=O)c4sccc4nc23)CC1	114	-5.7% (inactive)
O=C(c1cc2ccccc2oc1=O)N1CCN(c2ccc(N3CCOCC3)nn2)CC1	110	-13.6% (inactive)
CCc1cccc(NC(=O)CCc2nc(-c3cccs3)no2)c1	114	7.6% (inactive)
O=C(C1CC1)N1CCc2cc(Br)cc(S(=O)(=O)N3CCOCC3)c21	112	-22.9% (inactive)
CCOCCCNC(=O)C1CCCN(S(=O)(=O)CC)C1 (stereo not drawn)	95.1	-3.3% (inactive)
C/C(N)=C(/C#N)C(=O)COC(=O)CCSc1ccccc1	107	-20.4% (inactive)
CCCOc1ccc(N2CC(C(=O)Nc3ccc4c(c3)OCO4)CC2=O)cc1 (stereo not drawn)	81.9	-12.8% (inactive)
CCC(C)Nc1nc2c(c(=O)n(C)c(=O)n2C)n1Cc1ccc(F)cc1 (stereo not drawn)	106	-18.5% (inactive)
COc1ccc2cc(C(c3nnnn3C3CCCCC3)N3CCCCCC3)c3nnnn3c2c1 (stereo not drawn)	114	-10.3% (inactive)
O=C(Nc1cccnc1)Nc1ccccn1	74.1	-6.7% (inactive)
O=C(NC1CCCCC1)c1cc2nc(-c3ccco3)cc(C(F)(F)F)n2n1	156	-46% (inactive)
O=C(CCN1C(=O)COc2ccccc21)NCCN1CCN(c2cccc(Cl)c2)CC1	112	-68.5% (inactive)
CCCc1cc(=O)[nH]c(SCc2ccccc2)n1	101	-110% (inactive)
CC(CCc1ccco1)NC(=O)Cn1ncc2c1-c1ccccc1OC2 (stereo not drawn)	120	0.8% (inactive)

— PubChem BioAssay
